ST2 inh: inhibitors of human ST2 (IL1RL1) binding to IL-33; AlphaLISA ST2-Fc/biotin-IL-33 interaction, 1 h; actives 2.3% (n = 78,000); inhibition, % for hits at 17 µM; Q01638; AID 1259354; in the data active = inhibition above about 30%
Target sequence (Q01638 whole entry, looked up): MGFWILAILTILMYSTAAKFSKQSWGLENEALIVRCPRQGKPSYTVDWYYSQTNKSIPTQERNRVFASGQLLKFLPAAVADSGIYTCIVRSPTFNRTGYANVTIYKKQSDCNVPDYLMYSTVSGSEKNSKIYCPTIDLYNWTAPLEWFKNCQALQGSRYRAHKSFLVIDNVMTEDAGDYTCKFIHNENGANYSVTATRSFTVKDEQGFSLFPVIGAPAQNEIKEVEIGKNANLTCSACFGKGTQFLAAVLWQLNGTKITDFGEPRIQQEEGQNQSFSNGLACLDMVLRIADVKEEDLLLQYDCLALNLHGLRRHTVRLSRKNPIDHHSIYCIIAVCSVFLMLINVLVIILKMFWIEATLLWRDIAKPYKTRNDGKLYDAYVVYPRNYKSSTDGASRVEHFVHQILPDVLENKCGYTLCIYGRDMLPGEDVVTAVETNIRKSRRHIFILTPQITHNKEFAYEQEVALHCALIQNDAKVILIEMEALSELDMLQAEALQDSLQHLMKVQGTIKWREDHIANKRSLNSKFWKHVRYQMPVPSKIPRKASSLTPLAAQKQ
Numbers without * were called inactive; i = inactive. This is one part of a sample in which hits are shown more often than they occur.

SMILES	ST2 inh
CCCc1nc(NC(C)=O)c(C#N)c(-c2ccccc2OC)c1CC	i
CCCC(=O)Nc1ccccc1NC(=O)c1ccc(Br)cc1	i
COc1ccc(C(=O)Nc2ccc(OCC(=O)N3CCOCC3)cc2)c(OC)c1OC	i
CC(C)CN1CCNC(=O)C1CC(=O)N(C)Cc1cc(-c2ccccc2)n[nH]1 (stereo not drawn)	i
c1ccc(-c2nnc(-c3cccnc3)o2)cc1	i
O=[N+]([O-])c1ccc2nc(CSc3nc4ccccc4o3)[nH]c2c1	i
COc1cc(/C=C2/C(=O)N(c3ccc(Br)cc3)N=C2C)cc([N+](=O)[O-])c1O	i
CCCCOc1ccc(C2C(C#N)=C(N)Oc3n[nH]c(C)c32)cc1 (stereo not drawn)	i
Cc1c(C(c2ccco2)c2c(C)n(C)n(-c3ccccc3)c2=O)c(=O)n(-c2ccccc2)n1C	i
NCC(O)COCCN1CCOCC1 (stereo not drawn)	i
COc1cccc(NC(=O)NC[C@H]2O[C@@H](CO)[C@@H](O)[C@H]2N2CCN(c3ccccn3)CC2)c1	36.0%*
O=C(Nc1cccc2nsnc12)c1ccc(-c2ccc(Br)cc2)o1	31.0%*
COc1cccc(/C=C2\SC(N3CCN(C)CC3)=NC2=O)c1OC	i
Cc1cccc(N2C(=O)CC(N3CCOCC3)C2=O)c1 (stereo not drawn)	i
Cc1ccc(C(C)(C)C)c(OCCN2CCN(C)CC2)c1	i
COc1ccc(S(=O)(=O)Nc2cc(Cl)cc(Cl)c2)cc1	i
COC(=O)C1C(=O)C2=C(CC1C)NC(C)=C(C(=O)OC1CCCCC1)C2c1cccc(F)c1 (stereo not drawn)	i
Nc1c(C(=O)NCCc2ccccc2)nnn1Cc1ccc(Cl)cc1	i
COCCNC(=O)c1cc2cc3ccc(Cl)cc3nc2o1	i
COC(=N)CN1C(=O)c2ccccc2S1(=O)=O	i
CC(=O)N1CCCc2cc(-c3ccccc3CO)ccc21	i
FC(F)(F)c1ccc2nnc(-c3cccc(I)c3)n2c1	54.0%*
N#C/C(=C\c1ccco1)c1nc(-c2cc3cc(Br)ccc3oc2=O)cs1	i
COc1cccc(N2CCN(C3CCC(C)C3)CC2)c1 (stereo not drawn)	31.0%*
CC1=C(C(N)=O)C(c2ccccc2)n2nc(SCc3ccccc3)nc2N1 (stereo not drawn)	i
SMILES	ST2 inh
CC(c1ccccc1)n1nnnc1N1CC(c2ccncc2)C1 (stereo not drawn)	i
Cc1nc2c(c(=O)n1C)CCN(Cc1nc(C(C)C)cs1)CC2	i
CCc1cccc(CC)c1NS(=O)(=O)c1ccc2c(c1)c(=O)n(C)c(=O)n2C	i
COc1ccc(C2CC(c3cccs3)=NN2C(=O)CSc2c[nH]c3ccccc23)cc1 (stereo not drawn)	i
Cc1ccc(-c2nc3cnccn3c2NC2CCCCC2)o1	i
Oc1c(C=Nc2ccc(Br)cc2)[nH]c2ccc(Br)c(Cl)c12	30.0%*
CC(C)Oc1ccc(C2CC(=O)NNC2=O)cc1 (stereo not drawn)	i
O=[N+]([O-])c1ccc(CSc2nc3ccccc3o2)cc1	35.0%*
O[C@@H]1CO[C@H]2[C@@H]1OC[C@@H]2n1cc(-c2ccccn2)nn1	i
CCN1C(=O)N(CCc2ccccc2)C2(CCN(CCc3ccccc3)CC2)C1=O	33.0%*
CC(C)C[C@H]1CN(C(=O)c2ccc(-c3nnn(C)n3)cc2)CC[C@@]1(C)O	i
O=C(CNCC1CCCO1)Nc1sc2c(c1C(=O)Nc1ccc(Br)cc1)CCC2 (stereo not drawn)	i
Cc1ccnc(NC(=O)C2CC(=O)N(c3ccc(F)cc3)C2)c1 (stereo not drawn)	i
CC(=O)N(CN1C(=O)c2ccc([N+](=O)[O-])cc2C1=O)c1cc(Br)ccc1C	i
COc1cc(CN2CCN(c3ccccc3F)CC2)cc([N+](=O)[O-])c1O	i
Cn1c2nc3ccc(Br)cc3c-2nc2ccccc21	37.0%*
COc1ccc(CN2CCCN(CC(=O)Nc3ccccc3F)S2(=O)=O)cc1	i
COc1ccccc1C1C(C#N)=C(N)Oc2n[nH]c(-c3ccc4c(c3)OCO4)c21 (stereo not drawn)	i
Cc1ccc(N2Cc3ccccc3C2=O)cc1	i
O=C(c1ccc(Cl)cc1)N1CCN(c2ccc([N+](=O)[O-])c3ncccc23)CC1	i
O=C(Nc1nc(-c2ccc(Cl)cc2)cs1)c1cccs1	i
CC(C)C1CN(S(=O)(=O)N(C)C)CCC(=O)N1CC1CC1 (stereo not drawn)	i
Nc1ccc(/C=C/C2C=CC=CC2)cc1 (stereo not drawn)	47.0%*
COc1ccc(OC)c(S(=O)(=O)c2ccc(Br)cc2)c1	i
CC(C)Oc1ccc(Cc2c(O)nc(N)[nH]c2=O)cc1	i
CCOc1cc(/C=C(\C#N)c2nc(-c3ccc(OC)c(OC)c3)cs2)ccc1O	i
Oc1cc2ccccc2cc1-c1nnc2n1N=C(c1ccc(F)cc1)CS2	i
O=C(Nc1ccc2nc(C3CCCCC3)[nH]c2c1)C1CCCCC1	i
CCS(=O)(=O)N1CCN(c2ccc([N+](=O)[O-])c(NCc3cccnc3)c2)CC1	i
